According to PubChem BioAssay (NCI):
The panel holds about 79,000 compounds, 15% with a hit somewhere; the sample as a whole holds those more often. Active and inactive are the calls of the source. No stated cut-off is given here; in the data, active means growth inhibition above about 70%; inactive means the rest.

What was measured:
[1] = NCI Yeast Anticancer Drug Screen. Data for the rad50 strain (AID 155);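 further: 0% = growth of vehicle-only cultures of the same strain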; details: S. cerevisiae rad50 strain growth inhibition; at 50.0 µM; stronger effect = higher value
How it was run: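 Compounds were tested on a yeast strain with an engineered DNA damage repair alteration; the reported value is growth inhibition normalised to vehicle treatment.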

[2] = NCI Yeast Anticancer Drug Screen. Data for the mec2-1 strain (AID 157); details: S. cerevisiae mec2-1 strain, at 50.0 µM, stronger effect = higher value
How it was run: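 Strain: mec2-1 (DNA repair/cell cycle alteration). Compound exposure, then growth measured; inhibition expressed relative to vehicle.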

[3] = NCI Yeast Anticancer Drug Screen. Data for the sgs1 mgt1 strain (AID 161);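 further: 0% = growth of cultures given vehicle only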; details: S. cerevisiae sgs1 mgt1 strain, at 50.0 µM, stronger effect = higher value
How it was run: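 Test agents were incubated with a DNA-repair-mutant yeast strain. Growth was then read and compared against vehicle-treated controls.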

[4] = NCI Yeast Anticancer Drug Screen. Data for the cln2 rad14 strain (AID 165);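 further: 0% = growth equal to vehicle treated cultures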; details: S. cerevisiae cln2 rad14 strain, at 50.0 µM, stronger effect = higher value
How it was run: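 Compounds are applied to the cln2 rad14 yeast strain, and growth is then compared with that of vehicle-treated cultures to give inhibition.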

[5] = NCI Yeast Anticancer Drug Screen. Data for the bub3 strain (AID 167); details: S. cerevisiae bub3 mutant strain, at 50.0 µM, stronger effect = higher value
How it was run: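 Growth of a checkpoint-deficient yeast mutant is measured after compound exposure. Values represent inhibition relative to vehicle.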

[6] = NCI Yeast Anticancer Drug Screen. Data for the mlh1 rad18 strain (AID 175); details: S. cerevisiae mlh1 rad18 strain growth inhibition; at 50.0 µM; stronger effect = higher value
How it was run: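 Read-out is yeast growth inhibition, calculated against vehicle-only controls. The compound was applied to a strain engineered with DNA damage repair alterations.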

Measured: growth inhibition

COC(=O)C1(CC(=O)c2ccc(N3CCN(c4ccc(C(=O)CC5(C(=O)OC)NC(=S)NC(=O)C5C#N)cc4)CC3)cc2)NC(=S)NC(=O)C1C#N (configuration not stated)
inactive: [1] -19.5% | [2] -0.6% | [3] -21.4% | [4] 3.95% | [5] -18% | [6] -17.1%

COC(=O)[C@H](Cc1ccc(OC(C)(C)C)cc1)N[C@H](C)C(=O)N[C@@H](Cc1ccccc1)C(=O)OCc1ccccc1
inactive: [1] 35.5% | [2] 35.1% | [3] 50.1% | [4] 67% | [5] 62.4% | [6] 57%

CCOC(=O)c1c(NN)n[nH]c1C
inactive: [1] 8.95% | [2] 13.2% | [3] 24.4% | [4] 4% | [5] 7.1% | [6] 8.85%

CCCCCc1c2c(c(CCCCC)c3c1-c1cccc4cccc-3c14)-c1ccc(C)cc1C2
inactive: [1] -29.7% | [2] -9.95% | [3] -30.9% | [4] -18.1% | [5] -0.3% | [6] -19.4%

COc1ccc(Nc2cc(N)nc(N)n2)c(=S)[nH]1
inactive: [1] 0.05% | [2] -2.85% | [3] -5.15% | [4] 1.75% | [5] 3.05% | [6] -0.95%

Cc1ccc(S(=O)(=O)C(C#N)CCC(=O)c2ccc(Cl)cc2)cc1 (configuration not stated)
inactive: [1] 6.25% | [2] 3.55% | [3] 6.75% | [4] 9.45% | [5] 10.2% | [6] 17.6%

CC(=O)OCc1ccc(Cl)cc1Cl
inactive: [1] 3.65% | [2] -2.9% | [3] 7.25% | [4] 7.4% | [5] -33.4% | [6] -12.2%

CSc1nnc(COc2ccc(Cl)cc2)o1
inactive: [1] 22.3% | [2] 5.75% | [3] 26.1% | [4] 29.4% | [5] 12.8% | [6] 20.7%

NS(=O)(=O)c1ccc(NC(=O)Nc2ccccc2F)cc1
inactive: [1] -3.35% | [2] -6.85% | [3] -28.4% | [4] -13.2% | [5] 1.15% | [6] 12.6%

COc1ccc(/C=N/NC(=O)c2cnc3[nH]c(=O)n(C)c(=O)c3c2)cc1
inactive: [1] 10.7% | [2] 10.3% | [3] 30.6% | [4] 5.45% | [5] 11.2% | [6] 22.4%

COc1cc(C(=O)CBr)c(OC)cc1C
inactive: [1] 10.9% | [2] -10.7% | [3] 38% | [4] 17% | [5] 2.15% | [6] 46.8%

N#CC(CNC1CCCCC1)c1ccccc1 (configuration not stated)
inactive: [1] -9.35% | [2] -4.35% | [3] 4.3% | [4] -32.7% | [5] 15.1% | [6] 10.7%

CCOC(=O)c1[nH]c(C(=O)O)c(C(=O)OCC)c1C
inactive: [1] 7.3% | [2] 3.7% | [3] 4.85% | [4] -12.8% | [5] -5.3% | [6] -10.1%

CC(=O)/C(C=Nc1c(C)n(C)n(C)c1=O)=C(/O)c1ccccc1
inactive: [1] 0.15% | [2] 4.05% | [3] -10.4% | [4] 7.55% | [5] -19.6% | [6] 16%

O=C(OCc1ccco1)c1ccc([N+](=O)[O-])cc1
inactive: [1] -5.15% | [2] -7.3% | [3] -3.75% | [4] -32.6% | [5] -13.5% | [6] -12.8%

CCOC(=O)/C(C)=C(/C)Nc1ccccc1
inactive: [1] 1.45% | [2] 3.8% | [3] -1.25% | [4] -28.9% | [5] -10.1% | [6] 2.7%

CCN(CC)c1ncnc2c1nc(C)n2Nc1ccccc1
inactive: [1] 13.7% | [2] -3.1% | [3] 1.3% | [4] 7.4% | [5] 0.5% | [6] -10.7%

Cc1ccc(N=Nc2ccc(C)cc2NC(=S)Nc2ccccc2)cc1
inactive: [1] -11.2% | [2] -0.95% | [3] -12.3% | [4] -20.9% | [5] 7.7% | [6] -8.75%

O=C1c2ccccc2C(=O)N1Br
inactive: [1] 0.15% | [2] -19.5% | [3] 6.5% | [4] 10.8% | [5] 3.6% | [6] 18.9%

COc1cc2c(cc1OC)C(O)C(O)(CO)C(C(=O)O)C2c1cc(OC)c(OC)c(OC)c1 (configuration not stated)
inactive: [1] 24.4% | [2] -10.3% | [3] 12.1% | [4] 18.2% | [5] 25.1% | [6] 22.7%

Cc1ccc(S(=O)(=O)N/N=C/C(C)(c2ccccc2)c2ccccc2)cc1
inactive: [2] 52% | [3] 69.3% | [4] 40.2% | [5] 15.8% | [6] 47.8%
active: [1] 70.9%

COc1ccc(-c2c3c(nc4nc(SC)nc(SC)c24)CCCC3)cc1OC
inactive: [1] 1.15% | [2] -10.4% | [3] 1.25% | [4] 1.15% | [5] -2.65% | [6] 6.8%

O=CN(C1CCCCC1)C1CCCCC1
inactive: [1] 14.6% | [2] 15.6% | [3] 11% | [4] 8.8% | [5] 1.5% | [6] 0%

O=C1c2[nH]c3ccccc3c2CN1CCc1ccccc1
inactive: [1] -2.4% | [2] -15.9% | [3] 4.7% | [4] -14.5% | [5] -4.45% | [6] -5.1%

CCOC(=O)C(O)(NC(C)=O)C(F)(F)F (configuration not stated)
inactive: [1] 27.9% | [2] -3.9% | [3] -0.8% | [4] 17.4% | [5] 0.2% | [6] -47.4%

COc1ccccc1-n1c(O)c(N=Nc2ccc(Cl)cc2)c(=O)n(-c2ccc(I)cc2)c1=S
inactive: [1] 45.4% | [2] 10% | [3] 36% | [4] -9% | [5] 1.25% | [6] 27.1%

CN1CCN(c2ccncc2S(=O)(=O)N2CCN(C)CC2)CC1
inactive: [1] -17.2% | [2] -12.7% | [3] 1.2% | [4] -15.4% | [5] -11.4% | [6] -2.5%

Cc1cc(N=Nc2ccc(S(=O)(=O)O)c3ccccc23)ccc1O
inactive: [1] -33.6% | [2] 9.75% | [3] -5.1% | [4] -66.1% | [5] 12.9% | [6] -5.6%

C=CC(CO)N(CC)CC (configuration not stated)
inactive: [1] 9.55% | [2] 8.7% | [3] 7.25% | [4] 13.3% | [5] 1.8% | [6] 11.3%

C=CCn1c(SCc2ccccc2)nccc1=O
inactive: [1] 25.1% | [2] -10.8% | [3] 16.9% | [4] -33% | [5] 7.15% | [6] 8.9%

O=C(CN1CCCC1)Nc1ccc2c(c1)C1Oc3ccccc3CC1CO2 (configuration not stated)
inactive: [1] 7.65% | [2] 4.2% | [3] 5.55% | [4] 11.6% | [5] -12.7% | [6] 30.6%

C=C(C/C(=C/S(C)=O)c1ccccc1)c1ccccc1 (configuration not stated)
inactive: [1] 43.9% | [2] 12.3% | [3] 18.7% | [4] 29.6% | [5] 20.9% | [6] 34.4%

CC(=O)Nc1cc2c3c(c1)CCCN3CCC2
inactive: [1] -24.4% | [2] -14.8% | [3] -38.2% | [4] 25.9% | [5] 27.6% | [6] -3.6%

CCCS(=O)(=O)N(CC)CC
inactive: [1] -0.4% | [2] -10.8% | [3] -1.9% | [4] -27.5% | [5] -5.65% | [6] -15.4%

CC(C)(CO)C(Cl)C(=O)NCCC(=O)O (configuration not stated)
inactive: [1] -6.05% | [2] -14.9% | [3] -13% | [4] -2% | [5] 15.7% | [6] -13.4%

O=C(O)c1[nH]c2c(=O)[nH]c(=O)[nH]c2c1Br
inactive: [1] 5.25% | [2] -2.8% | [3] -15.9% | [4] -4.35% | [5] 2.15% | [6] 15%

O=C1C(c2ccccc2)=C(O)c2cccc3cccc1c23
inactive: [1] -24.4% | [2] -33.5% | [3] -13% | [4] 13.4% | [5] -3.65% | [6] -57.6%

CCCCC/C(C)=C\C(=O)O
inactive: [1] 8.95% | [2] 9.4% | [3] 7.25% | [4] -14.2% | [5] -2.4% | [6] 5.35%

CCN(CCNc1cc(OC)cc2cccnc12)CC(C)C
inactive: [1] 22.8% | [2] 9.65% | [3] 1.8% | [4] 13.8% | [5] 6.85% | [6] 17%

CCC[C@@H]1CCCC[C@H]1C
inactive: [1] 0.55% | [2] -1.95% | [3] -5.3% | [4] -2.2% | [5] -14.2% | [6] 0.5%

CC1(C)N=C(C(N)=O)c2ncn(CCO)c2N1
inactive: [1] -12.4% | [2] -34% | [3] -21.6% | [4] -10.7% | [5] -9.95% | [6] -23.4%

CCN(CC)c1ccc(N=C2C=CC(=O)C(NC(C)=O)=C2)c(C)c1
inactive: [1] -13.2% | [2] -24.8% | [3] 29.2% | [4] -8.15% | [5] 14.1% | [6] 13.3%
